Experimental data: PubChem BioAssay (NCI)
“And” between values parts separate entries of the source, which are not always exact repeats. Identical values can stand only once. About 83,000 compounds went through this panel and 20% of them were active in at least one assay; those are over-represented in the sample as a whole.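 Interpretation: 100, growth as untreated; towards 0, rising growth inhibition; 0, no net growth; 0 to -100, cell death. Compounds scoring below 10 were considered active.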 The source made the active and inactive calls.

system: HL-60(TB) leukemia; test: NCI-60 one-dose screen, 48 h (100 = growth as untreated, 0 = no growth, -100 = all killed); details: 10 µM unless noted

Row | SMILES | growth
1 | Fc1ccc(N/N=C/c2ccc(-n3cccn3)cc2)cc1 | 118% (inactive)
2 | CC(=O)NC1C(O[C@H]2C[C@H]3[C@@H]4CC=C5C[C@@H](O)CC[C@]5(C)[C@H]4CC[C@]3(C)[C@H]2[C@H](C)C(=O)CCC(C)C)OCC(O)C1O (some centres not stated) | 10.1% (inactive)
3 | CCN(CC)CCOc1ccc(NC(=O)C(C(C)C)N2C(=O)/C(=C/c3ccc(Br)cc3)SC2=S)cc1 (configuration not stated) | 27.6% (inactive)
4 | COc1ccc(-c2cc(/C=C3\C(=O)Nc4cc(Cl)ccc43)[nH]n2)cc1OC | 53% (inactive)
5 | Cn1c(SSc2ccc(-c3cccnc3)n2C)ccc1-c1cccnc1 | 62.8% (inactive) and -32.2% (active)
6 | CN(CCNCc1ccccn1)CCNCc1ccccn1 | 6% (active)
7 | COC(=O)C1=COC(C)C2C[n+]3ccc4c([nH]c5ccccc54)c3CC12 (configuration not stated) | 106% (inactive) and 103% (inactive)
8 | O=C(Nc1ccc(S(=O)(=O)NC2CCCCCC2)cc1)C(c1ccccc1)S(=O)(=O)c1ccc(F)cc1 (configuration not stated) | -12.4% (active)
9 | Cc1nc2cc(NC(=O)CN3CCN(CCN4C(=O)c5cccc6cccc(c56)C4=O)CC3)ccc2s1 | 63.9% (inactive)
10 | N#CCNC(=O)c1ccc(-c2ccnc(Nc3ccc(N4CCOCC4)cc3)n2)cc1 | -25.3% (active)
11 | Cc1nn(-c2ccc(Cl)cc2)c(=O)n1CCn1cnc2ccccc21 | 102% (inactive)
12 | COc1ccc2c(O)c(/C=C3\N=Nc4ccccc43)oc2c1C[C@@H]1CCNC[C@H]1F | 61% (inactive)
13 | COc1ccc(-n2c(-c3ccccc3)c(-c3ccccc3)c3c(SCC(=O)N/N=C/c4ccc(Cl)cc4)ncnc32)cc1 | 103% (inactive)
14 | CCN1CCC2(CC1)OC(c1ccccc1)C(c1ccccc1)O2 (configuration not stated) | 103% (inactive)
15 | c1ccc2c(c1)Oc1cccnc1-n1nccc1-2 | 101% (inactive)
16 | Cc1nc(N)sc1Sc1nc2ccc(Cl)cc2c(=O)n1-c1ccc(Oc2ccccc2)cc1 | 59.4% (inactive)
17 | O=C1c2cccnc2C(=O)c2c1c(C(=O)NCCn1ccnc1)c1ccccn21 | 0.989% (active)
18 | COC(=O)/C=C\C(=O)OC | 90.5% (inactive)
19 | NC(=O)c1ccccc1NC(=O)c1ccccc1Cl | 64.4% (inactive)

Row | SMILES | growth
20 | ClC(Cl)c1nc(-c2cccnc2)n2nc(-c3ccccc3)cc2n1 | 14.2% (inactive)
21 | CC(C)(C)[Si](C)(C)OC1[C@@H](O[Si](C)(C)C(C)(C)C)[C@@H](CNC(=O)NC(=O)C(F)(F)F)O[C@H]1n1cnc2c(NC(=O)Nc3ccccc3)ncnc21 (some centres not stated) | -52.6% (active)
22 | O=C(Nc1cccc(-n2cc(-c3ccncc3)c(-c3ccc(Cl)c(O)c3)n2)c1)Nc1cccc(C(F)(F)F)c1 | 12.5% (inactive)
23 | COc1ccc(Nc2nc(N/N=C/c3ccc(O)cc3)nc(Nc3ccc([N+](=O)[O-])cc3)n2)cc1 | 116% (inactive)
24 | CCOc1ccc2sc(NS(=O)(=O)c3ccc(N)cc3)nc2c1 | 94.7% (inactive)
25 | CSc1nnc(-c2cnn3c2NC(c2ccccc2)C3)n1-c1ccc(C(F)(F)F)cc1 (configuration not stated) | 73.6% (inactive)
26 | O=C(NO)c1ccc(Cn2c(=O)n(-c3ccccc3)c(=O)c3ccccc32)cc1 | 1.26% (active)
27 | O=C(O)c1ccc(-n2cc(/C=N/Nc3ccc(F)cc3)c(-c3cc4ccccc4oc3=O)n2)cc1 | 6.08% (active)
28 | NC(=O)c1ccc[n+](Cc2ccccc2)c1 | 152% (inactive)
29 | CCCCCCCCCCCCCCCCSC(=NCC)NCC | -59.1% (active)
30 | C=CC(=O)Nc1cccc(-c2nc(SC)nc(Nc3ccccc3OC)c2C#N)c1 | 14.1% (inactive)
31 | CC(=O)c1cccc(NS(=O)(=O)c2cccc(C(=O)Nc3ccc(Br)cc3)c2)c1 | 48.7% [25 µM] (inactive)
32 | COc1ccc(N)c(S)c1 | 93.4% (inactive)
33 | O=C1c2ccccc2C(=O)c2c(NCCNCCO)ccc(NCCNCCO)c21 | 64.9% (inactive) and 11.4% (inactive) and 2.46% (active)
34 | COc1ccc(/C=C\c2nc3ccccc3s2)cc1OP(=O)(O)O | -1.37% (active)
35 | COc1ccc(CN2C(=O)/C(=C\C(=O)c3ccc(OCCN4CCCCC4)cc3)c3ccccc32)cc1 | 20% (inactive)
36 | CC(C)CCN(CCCNc1c2c(nc3ccccc13)CCCC2)CCC(C)C | 102% (inactive)
37 | CCOc1ccc2cc(-c3nn(CC4CCNCC4)c4ncnc(N)c34)ccc2c1 | 98.1% (inactive) and 19.7% (inactive)
